Some test systems named below: NCI-H226 lung; NCI-H322M lung; HOP-62 NSCLC; NCI-H460 lung; HOP-92 NSCLC; NCI-H522 lung; A549/ATCC NSCLC; 786-0 renal; COLO 205 colon; DU-145 prostate; K-562 leukemia; MALME-3M melanoma; MDA-MB-231 breast; RXF 393 renal; SF-268 CNS; SF-295 CNS; SF-539 CNS; UACC-257 melanoma; M14 melanoma.
What all share (assay): NCI-60 one-dose screen, 48 h (100 = growth as untreated, 0 = no growth, -100 = all killed)
Conditions in all cases: 10 µM unless noted

About 83,000 compounds went through this panel and 20% of them were active in at least one assay; those are over-represented in the sample as a whole.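 Compound tested at a single concentration for 48 hours in 96-well plates; a percent growth value below 10 was scored as active.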 A number with no mark means an inactive call. Activity calls are given as the source filed them.

Regarding `Cn1cc(-c2cc(N)n3nc(-c4cn(C)c5ccc(Cl)cc45)cc3n2)c2ccccc21`, the growth was 105% with NCI-H226 lung; 103% with NCI-H322M lung; 115% in the test on HOP-62 NSCLC; 115% in the test with NCI-H460 lung; 133% in the test on HOP-92 NSCLC; 100% in the test on NCI-H522 lung. The growth was 107% in the test with A549/ATCC NSCLC; 88.4% in the test with 786-0 renal; 117% in the test with COLO 205 colon; 111% in the test on DU-145 prostate; 108% with K-562 leukemia; 104% with MALME-3M melanoma. For the same molecule, the growth with MDA-MB-231 breast is 107%; with RXF 393 renal, 115%; in the test with SF-268 CNS it was 107%; in the test on SF-295 CNS it was 97.2%; with SF-539 CNS, 105%; in the test on UACC-257 melanoma, 102%. Further, in the test with M14 melanoma, the growth was 102%.

For the molecule `C#CCOc1cc(N(CC)CC)ccc1C(C(=O)NC(C)(C)C)N(C(=O)C1CCc2cc(F)ccc2O1)c1ccc(F)cc1` (stereo not given), the growth with NCI-H226 lung was 43.5%; in the test on NCI-H322M lung it was 70.6%; in the test with HOP-62 NSCLC, 70.2%; with NCI-H460 lung, 36.7%; in the test on HOP-92 NSCLC, 39.8%; in the test with NCI-H522 lung, 43.1%. For the same molecule, the growth was 39.8% with A549/ATCC NSCLC; 52.8% in the test on 786-0 renal; 32.4% in the test on COLO 205 colon; 65.3% with DU-145 prostate; 23.6% in the test on K-562 leukemia; 65.6% in the test with MALME-3M melanoma. Further, the growth in the test with MDA-MB-231 breast is 51%; with RXF 393 renal it was 57.3%; in the test on SF-268 CNS, 47.7%; with SF-295 CNS it was 41.5%; in the test with SF-539 CNS, 66.2%; with UACC-257 melanoma it was 40.3%. Besides, in the test on M14 melanoma, the growth is 46.4%.

Turning to `CC1[C@H]2[C@H](C[C@H]3[C@@H]4CC=C5c6sc(Nc7ccccc7F)nc6CC[C@]5(C)[C@H]4CC[C@@]32C)O[C@]12CC[C@@H](C)CO2` (stereo not given in full), the growth was -29.2% (active) with NCI-H226 lung; -31.4% (active) in the test with NCI-H322M lung; -62.4% (active) in the test on HOP-62 NSCLC; -62.6% (active) with NCI-H460 lung; -59.2% (active) with HOP-92 NSCLC; -66.5% (active) with NCI-H522 lung. Also, the growth is -63.5% (active) with A549/ATCC NSCLC; -82.1% (active) in the test with 786-0 renal; -88.3% (active) in the test on COLO 205 colon; -48.6% (active) in the test on DU-145 prostate; 1.23% (active) in the test on K-562 leukemia; -73.9% (active) in the test with MALME-3M melanoma. The growth is -57.5% (active) in the test on MDA-MB-231 breast; -88.7% (active) in the test on RXF 393 renal; -53.5% (active) with SF-268 CNS; -75.5% (active) with SF-295 CNS; -87.9% (active) in the test on SF-539 CNS; -85.1% (active) in the test on UACC-257 melanoma. The growth in the test on M14 melanoma is -87.8% (active).

With `O=C(c1ccccc1)C(c1c[nH]c2ccccc12)c1c[nH]c2ccccc12`, the growth in the test on NCI-H226 lung was 41.7%; with NCI-H322M lung it was 96.5%; with HOP-62 NSCLC, 83.5%; with HOP-92 NSCLC it was 76.7%; with NCI-H522 lung, 35.9%; in the test with A549/ATCC NSCLC it was 70.2%. For the same molecule, the growth is 78.7% in the test on 786-0 renal; 58.5% in the test with COLO 205 colon; 71.7% in the test on DU-145 prostate; 10.3% in the test on K-562 leukemia; 72.8% with MALME-3M melanoma; 57.5% in the test with MDA-MB-231 breast. The growth with RXF 393 renal was 46.8%; with SF-268 CNS it was 60.3%; with SF-295 CNS it was 85.4%; with SF-539 CNS, 85.4%; in the test with UACC-257 melanoma, 76.8%; in the test on M14 melanoma, 61.1%.

Consider `Cc1ccc(-c2nc(C#N)c(S(=O)(=O)N3CCN(S(=O)(=O)c4ccc(Cl)cc4)CC3)o2)cc1`, for which the growth in the test on NCI-H226 lung is 87.6%; in the test with NCI-H322M lung it was 97.1%; in the test on HOP-62 NSCLC, 63%; with HOP-92 NSCLC, 94.6%; in the test on NCI-H522 lung, 71.2%; with A549/ATCC NSCLC, 94.3%. For the same molecule, the growth with 786-0 renal is 49.1%; in the test with COLO 205 colon, 124%; in the test on DU-145 prostate it was 97.4%; in the test on K-562 leukemia, 56.9%; in the test on MALME-3M melanoma it was 79.1%; with MDA-MB-231 breast, 90.9%. The growth is 56.6% with RXF 393 renal; 75.8% with SF-268 CNS; 110% in the test on SF-295 CNS; 70.5% in the test on SF-539 CNS; 89.5% in the test with UACC-257 melanoma; 91.5% in the test on M14 melanoma.

`C#CCOc1ccc(/C=N/Nc2nc(-c3cc4cc(Br)ccc4oc3=O)cs2)cc1OC`: the growth is 29.8% with NCI-H226 lung; 77.8% in the test with NCI-H322M lung; 51.7% with HOP-62 NSCLC; 43.4% in the test on NCI-H460 lung; 45.5% in the test on HOP-92 NSCLC; 34.3% in the test with NCI-H522 lung. The growth is 49.5% in the test with A549/ATCC NSCLC; 50.8% in the test with 786-0 renal; 88.1% in the test with COLO 205 colon; 69.1% in the test with DU-145 prostate; 58% in the test on K-562 leukemia; 59.4% in the test on MALME-3M melanoma. Further, the growth in the test on MDA-MB-231 breast was 36.3%; in the test with RXF 393 renal, 58.1%; with SF-268 CNS, 59.6%; in the test with SF-295 CNS, 24.2%; in the test with SF-539 CNS, 25.1%; in the test on UACC-257 melanoma, 86.4%. For the same molecule, the growth with M14 melanoma was 79.4%.

As for `COc1cc2oc(-c3cccc(C(=O)Nc4ccc(Cl)cc4)c3)cc(=O)c2c(OCC(=O)N[C@@H](Cc2ccccc2)C(=O)O)c1OC`, the growth in the test on NCI-H226 lung was 102%; in the test on NCI-H322M lung, 103%; in the test with HOP-62 NSCLC, 120%; in the test on NCI-H460 lung it was 111%; in the test on HOP-92 NSCLC it was 124%; in the test on NCI-H522 lung, 96.3%. Moreover, the growth was 106% with A549/ATCC NSCLC; 102% with 786-0 renal; 119% in the test on COLO 205 colon; 111% in the test on DU-145 prostate; 96.5% with K-562 leukemia; 107% in the test on MALME-3M melanoma. Moreover, the growth in the test with MDA-MB-231 breast is 96.1%; in the test on RXF 393 renal, 111%; with SF-268 CNS, 110%; with SF-295 CNS it was 111%; in the test on SF-539 CNS, 99.3%; in the test with UACC-257 melanoma, 104%. In addition, the growth in the test on M14 melanoma was 109%.

On to `O=C(c1ccccc1)c1ccc2nc(-c3cccc(Cl)c3)[nH]c2c1`, for which the growth in the test with NCI-H226 lung was 105%; in the test with NCI-H322M lung it was 105%; with HOP-62 NSCLC, 107%; in the test on NCI-H460 lung, 111%; with HOP-92 NSCLC, 111%; with NCI-H522 lung it was 101%. For the same molecule, the growth is 104% in the test on A549/ATCC NSCLC; 100% in the test on 786-0 renal; 116% in the test on COLO 205 colon; 115% in the test with DU-145 prostate; 98.1% in the test on K-562 leukemia; 111% in the test on MALME-3M melanoma. In addition, the growth in the test with MDA-MB-231 breast was 102%; in the test with RXF 393 renal, 115%; with SF-268 CNS it was 106%; with SF-295 CNS it was 116%; in the test with SF-539 CNS, 94.9%; in the test on UACC-257 melanoma, 100%. Moreover, in the test with M14 melanoma, the growth was 108%.

These data come from PubChem BioAssay (NCI).
